The record followed here is ChEMBL document CHEMBL3988442, “University of Dundee, Small-Polar-MMV Screening Library” (2021).

Screen size: about 69,000 compounds; about 950 (1.4%) showed an effect of 50% or more. This is one part of a sample in which strong results are shown more often than they occur.

This experiment concerns Mycobacterium tuberculosis. The experiment can be described thus: Cornell M. t heat shock assay. Note: in the data most compounds retested in dose-response had high values. More on the design: dose or concentration left out as unconfirmed. Type of experiment: functional, organism-based.
With `CC(C)(C)c1ncc(C(=O)NC(C(N)=O)c2ccccc2)s1` (configuration not stated), the “Percent Effect” value is on record as -32.92%. As to `CO[C@@H]1CCN(Cc2ccoc2)[C@H]1Cc1ccccc1.O=C(O)C(F)(F)F`, the “Percent Effect” value was found to be 14.91%. As for `Cn1cc(CN(Cc2ccccn2)Cc2ccccc2Cl)cn1`, the figure is 20.97%. Then `O=c1cc(CN2CC[C@H]3CC[C@@H](C2)N3)c2cccc3c2n1CCC3`, with -15.55%; and `COc1cccnc1-c1ccc(F)c2c1OC(CN)C2` (configuration not stated), with -14.02%; and `Cc1ccsc1C(=O)N1CC2CC1(C(=O)NCC1CC1)C2`, with -11.04%. Take `Cc1ccc(C(=O)N2CCc3ncnc(-c4cnn(C)c4)c3CC2)cn1.O=C(O)C(F)(F)F`: the “Percent Effect” value is given as -33.4%.

On to `CC(Cn1cccn1)NCc1csc(-c2ccc(F)cc2)n1` (configuration not stated), for which the “Percent Effect” value is 41.6%.

In the case of `CC(C)(C)c1nc(CNC2CCCN(c3cccnn3)C2)no1` (configuration not stated), the “Percent Effect” value was determined as 53.11%. `COc1ccc(Cl)cc1CNCCCn1ccnc1`: the “Percent Effect” value stood at 13.48%.

Consider `CC(C)N(Cc1ccccn1)Cc1nc2c(cnn2C)c(=O)[nH]1`, for which the “Percent Effect” value was 66.99%.

In the case of `O=C(NCc1ccccn1)[C@H]1COC[C@H]2CN(Cc3ccoc3)C[C@H]21.O=C(O)C(F)(F)F.O=C(O)C(F)(F)F`, the “Percent Effect” value is 2.625%. On to `CCCOCC(=O)N1CCCN(Cc2csc(CC)n2)CC1`, for which the “Percent Effect” value worked out at 22.03%. Then `CS(=O)(=O)c1ccc(C(=O)N2CCCC(n3ccnc3)C2)cc1` (configuration not stated), with 8.305%. Then `CCOC(=O)N1CCN(c2nc(CCN)nc3sc(C)c(C)c23)CC1`, with 82.82%; and `CC(C)c1cnc(CN(C)C2CCN(CCc3ccccn3)C2)o1` (configuration not stated), with -13.05%; and `CN(C)C(=O)[C@@]12CCO[C@@H]1CCN(Cc1ccc3c(c1)OCO3)C2.O=C(O)C(F)(F)F`, with 4.753%. Then `CCCOC1CCCN(c2nc(CC)nc3c2cnn3C)C1` (configuration not stated), with 77.82%; and `COc1ccc(CN2CCCC3(CCN(c4ccsc4)C3=O)C2)cc1.O=C(O)C(F)(F)F` (configuration not stated), with 27.7%; and `COc1ccc(OCCN2CCC(N3CCNC3=O)CC2)cc1`, with 47.29%.

Turning to `O=C(O)C(F)(F)F.O=C(O)C(F)(F)F.c1cncc(N2CCCn3nnc(CN4CCCCC4)c3C2)c1`, the “Percent Effect” value is recorded as 0.6199%.

`Cn1ccnc1-c1noc(NCc2ccc(Br)cc2)n1`: the “Percent Effect” value was -1.325%. As for `Cc1cc(N2CCCC2Cn2nc(C)cc2C)n2ncnc2n1` (configuration not stated), the figure is 11.78%; as for `Cc1ccc(CN2CCC3(C2)C(=O)N(CC(C)C)c2ccccc23)s1` (configuration not stated), 104.8%; as for `FC1(F)CCN(Cc2ccccn2)CC12CCN(c1cccnc1)C2.O=C(O)C(F)(F)F.O=C(O)C(F)(F)F.O=C(O)C(F)(F)F` (configuration not stated), -10.62%. In the case of `CN[C@H]1CC[C@]2(CC1)CNC(=O)c1cc(C)ccc1O2`, the “Percent Effect” value is recorded as -8.947%. Then `Cc1csc(CN2CC[C@H]3C[C@H](c4nc(C)no4)O[C@@H]3C2)n1.O=C(O)C(F)(F)F`, with -42.3%; and `CCCc1cc(=O)[nH]c(-c2cccc(CN3CCN4CCCC4C3)c2)n1` (configuration not stated), with 0.7345%. As for `CC(C)N1CCN(C(=O)c2csc3nc(-c4ccc(Cl)cc4)cn23)CC1`, the figure is 2.331%; as for `CC(N(C)Cc1nc2c(cnn2C)c(=O)[nH]1)C(C)(C)C` (configuration not stated), 4.654%; as for `CCOCCCn1c(NC(=O)c2cc(C)no2)nc2ccccc21`, 4.963%. As for `CC(C)Nc1nc(N2CCCC2)nc2c1CN(C(C)C)CC2`, the figure is 101.9%.

`Cc1cnn(CC2CN(Cc3nccn3CC(F)(F)F)CCO2)c1` (configuration not stated): the “Percent Effect” value is listed as -15.97%.

In the case of `Cc1nc(Nc2nncs2)cc(C2CCCN2)n1.Cl` (configuration not stated), the “Percent Effect” value is 5.522%. Then `CCN(CC)CCn1c(=O)oc2ccccc21.Cl`, with 76.75%. For the molecule `CC(C)c1cc(NCC(O)CO)n2nccc2n1` (configuration not stated), the “Percent Effect” value is recorded as 7.568%. Then `Cc1cc(C)c(N(CC(O)CNCc2ccco2)S(C)(=O)=O)c(C)c1.O=C(O)c1ccccc1` (configuration not stated), with 18.07%; and `Cc1nc(NCc2ccc(C)o2)cc(C2CCNCC2)n1`, with -22.33%. Consider `Cc1[nH]ccc1C(=O)N1CCCC(c2nccn2Cc2cscn2)C1` (configuration not stated), for which the “Percent Effect” value worked out at -1.058%. As for `Nc1cc(N2CCCC(COc3ccc(F)cc3)C2)ncn1` (configuration not stated), the figure is -15.24%. Consider `Cc1csc(C(Cc2ccsc2)NC(=O)CN(C)Cc2ccccn2)n1.Cl` (configuration not stated), for which the “Percent Effect” value stood at 82.59%. As for `Cc1ccc(CN(CCCN2CCOCC2)Cc2cnc(C)n2C)o1.O=C(O)CC(O)(CC(=O)O)C(=O)O`, the figure is -5.16%; as for `CC(C)c1ccc(C(CN)N2CCc3sccc3C2)cc1` (configuration not stated), 92.4%; as for `CC(C)C(=O)N(C)Cc1nc(N2CCCC2)ncc1-c1ccncc1.Cl`, 19.59%.

Consider `CC(Nc1cccc(COCc2ccco2)c1)C(=O)NC(N)=O` (configuration not stated), for which the “Percent Effect” value is 0.6149%.

For the molecule `COc1ccccc1C(N)CC(C)C` (configuration not stated), the “Percent Effect” value amounted to -0.8675%. `Cc1ccc(N2CC[C@H]3O[C@H](C(=O)NCc4ccco4)CC[C@H]32)nn1.O=C(O)C(F)(F)F`: the “Percent Effect” value is recorded as -36.19%. Then `Cc1nnc2n1CCN(Cc1ncc(-c3ccc(Cl)cc3)o1)C2`, with -15.98%; and `Cc1ncc2c(n1)CN(CCCc1ccccc1)CC2`, with 3.621%. On to `O=C(O)C(F)(F)F.O=C(c1ncccn1)N1CCC[C@]2(C[C@@H](Oc3ncccc3F)CO2)C1`, for which the “Percent Effect” value came to -26.7%. As for `O=c1oc2ccccc2n1CCN(CC1CCOC1)C1CC1` (configuration not stated), the figure is -26.82%; as for `COc1ccsc1C(=O)NCCNc1ccccc1`, -5.187%; as for `COCC(=O)NC[C@H]1CC[C@H](c2nnc(-c3ccncc3)o2)CC1`, -43.76%. As for `O=C(CCNc1ncc2c(n1)CCN2c1ccccc1)N1CCCC1`, the figure is 58.85%; as for `Cc1cs/c(=N/C(=O)c2csc(NCC(C)C)n2)[nH]1`, 102.2%; as for `Cl.O=C(NCc1cccc(Cl)c1)C1=NOC2(CCNC2)C1` (configuration not stated), -31.4%. Then `FC(F)(F)c1ccc(-c2cc(NC3CCNCC3)nc3[nH]ccc23)nc1`, with 16.27%; and `O=C(NCc1ccccn1)[C@@H]1COC[C@H]2CN(C3CCC3)C[C@H]21.O=C(O)C(F)(F)F.O=C(O)C(F)(F)F`, with 3.202%. For the molecule `O=C(O)C(F)(F)F.O=C(O)C(F)(F)F.c1cncc(-c2nnn3c2COCC(CNCC2CCOCC2)C3)c1` (configuration not stated), the “Percent Effect” value was -15.79%.

Take `CCN1CC(O)CN(C(=O)c2cccc(C(F)(F)F)c2)CC1=O` (configuration not stated): the “Percent Effect” value is 31.6%. As for `CC/N=c1\nc(NCC)nc2n1C(O)(Nc1cccc(C)c1C)CS2` (configuration not stated), the figure is 59.58%; as for `COc1cc(CN(CCCN(C)C)Cc2ccccn2)cc2c1OCO2.O=C(O)CC(O)(CC(=O)O)C(=O)O`, -27.2%; as for `O=C(O)C(F)(F)F.O=C1[C@H]2CN(C(=O)[C@H]3CCCO3)C[C@H]2CN1CCN1CCCC1`, -0.06274%. As for `Cc1nc(-c2ccc(F)c(F)c2)cc(C2CCNCC2)n1.Cl`, the figure is -7.049%. As for `CNC(=O)c1ccc2c(c1)C1(CCN(CCOC)CC1)C(=O)N2.O=C(O)C(F)(F)F`, the figure is -17.93%; as for `Cc1cc(C)n(C2CN(Cc3nc4cc(Cl)ccc4n3C)C2)n1`, 97.92%. With `CC(C)N(C)Cc1cnc2n1CCN(Cc1ccco1)C2.O=C(O)C(F)(F)F.O=C(O)C(F)(F)F`, the “Percent Effect” value is reported as -12.15%. Then `Fc1ccc(CN[C@@H]2COC[C@H]2c2ccc(F)cc2)cc1.O=C(O)CC(O)(CC(=O)O)C(=O)O`, with 2.118%; and `Cc1cc(NCCN)nc(-c2ccccc2O)n1`, with 74.35%; and `CCc1[nH]c2c(CNc3cncc(C(=O)OC)n3)cc(C)cc2c1C`, with 0.7071%. In the case of `O=C(O)C(F)(F)F.O=C(O)C(F)(F)F.O=C1C[C@H]2[C@@H](CCN2C(=O)Cc2ccsc2)N1Cc1cccnc1`, the “Percent Effect” value was -3.092%. Then `Cc1cc(NCc2cccc(C#N)c2)ccc1Br`, with -0.9935%; and `Cc1nc(C2CCCN2Cc2cc(Cl)c3c(c2)OCCO3)no1` (configuration not stated), with 57.05%; and `O=C(c1ccon1)N1CCc2ncnc(NCc3ccccn3)c2CC1`, with 76.86%. Then `COc1ccc(NC(=O)Cn2nc(C)c(C)cc2=O)cc1OC`, with 2.159%; and `CCN1CCOCC2(CCCN(C(=O)c3conc3C)C2)C1.O=C(O)C(F)(F)F` (configuration not stated), with -3.777%; and `Cc1noc(C)c1CN1CCc2c(CNc3nccs3)n[nH]c2C1.O=C(O)C(F)(F)F`, with 8.041%. Then `O=C(O)C(F)(F)F.O=C(O)C(F)(F)F.O=C(O)C(F)(F)F.c1ccc(CN2CC[C@]3(C[C@@H](Oc4ccccn4)CO3)C2)nc1`, with -28.12%; and `Cc1nc(C(=O)NCc2ccccn2)cc(C2CCCN2)n1` (configuration not stated), with 45.77%.

Consider `CCS(=O)(=O)N1CC(=O)N(CCOc2ccccc2)CC(O)C1` (configuration not stated), for which the “Percent Effect” value was -13.04%. Consider `CN1CCN([C@@H]2CCN(CC3=Cc4cc(Cl)ccc4OC3)C[C@H]2O)CC1`, for which the “Percent Effect” value is listed as -1.479%.

Turning to `O=C(C1=CCCC1)N1C[C@@H]2COC[C@]2(COc2cccnc2)C1`, the “Percent Effect” value is 1.513%. As for `Cc1nc2[nH]cnc(NCCN3CCCC3)c-2n1`, the figure is 57.49%; as for `O=C1CCCN1Cc1nnc2n1CCCN(C(=O)c1ccc[nH]1)C2`, 27.49%. As for `CCOC(=O)N1CCC(Nc2cc(CC)nc3c(C)c(C)nn23)CC1`, the figure is -7.891%; as for `COCC1COCCC12CCN(Cc1nccs1)CC2.O=C(O)C(F)(F)F` (configuration not stated), 8.236%; as for `CN(C)C(=O)Cn1c(C2CC2)c(CN2CCC(O)CC2)c2cccnc21.Cl`, -13.49%.

As for `Cc1cnc(NC(=O)c2cccc(CN(C)Cc3ncccc3C)c2)s1`, the “Percent Effect” value worked out at 62.95%. For the molecule `CS(=O)(=O)N1CC[C@H]2OCC[C@@]2(C(=O)NCc2ccccn2)C1.O=C(O)C(F)(F)F`, the “Percent Effect” value came to 65.18%. Then `Cc1noc(C)c1C(=O)N1C[C@H]2CC[C@@H]1CN(c1cnccn1)C2`, with -7.98%; and `Cc1ccc(C(=O)N2CCC3(CC2)CC(c2cnn(C)c2)CO3)cn1.O=C(O)C(F)(F)F` (configuration not stated), with -3.038%; and `CN(C)C(=O)c1cn2cc(-c3ccccc3Cl)n(CC3CC3)c(=O)c2n1`, with 22.72%.
